Test results from PubChem BioAssay AID1986 (Sanford-Burnham Center for Chemical Genomics, 2009).
Among all 290,000 compounds or so, about 890 (0.31%) were called active. Rule as the data show it: active = inhibition mostly above about 52% (no sharp cut-off); inactive = mostly below about 76%. The list comes from a sample in which actives are over-represented; it also holds similar structures and randomly drawn compounds.

Assay: inhibitors of HIV fusion peptide binding, primary screen, biochemical, uHTS, fluorescence dequenching (AID 1986)
Settings: cell-free peptide binding, 30 min, stronger effect = higher value
[1] = measured here: repeat confirmation average inhibition, at 18.6 µM

SMILES: COC(=O)c1ccccc1NC(=O)c1ccc2c(c1)OCCCO2
- inhibition (at 20 µM): -0.4% (inactive)

SMILES: O=C(CN1C(=O)/C(=C\c2cccs2)SC1=S)Nc1cccc(C(=O)O)c1
- inhibition (at 20 µM): 32.4% (inactive)

SMILES: N#Cc1c(C(F)(F)F)cc(-c2ccccc2)nc1SCCN1CCOCC1
- inhibition (at 20 µM): 2.6% (inactive)

SMILES: O=C(/C=C/c1ccc(OCCCF)cc1)NCc1ccc(Cl)c(Cl)c1
- inhibition (at 20 µM): 1.7% (inactive)

SMILES: COc1ccc(NC(C)C(=O)Nc2ccc(C#N)cc2)cc1Cl (stereo not given)
- inhibition (at 20 µM): 0.7% (inactive)

SMILES: COc1cc2ccccc2cc1C(=O)NC(=S)Nc1cc(C(=O)O)ccc1C
- inhibition (at 20 µM): 51.6% (inactive)
- inhibition [1]: -1.6%

SMILES: O=C(CCS(=O)(=O)c1ccc2c(c1)NC(=O)CO2)NCCc1ccc(Cl)cc1
- inhibition (at 20 µM): 0.2% (inactive)

SMILES: CCc1ccc(CN(C(=O)COc2c(C)cccc2C)C2CCS(=O)(=O)C2)cc1 (stereo not given)
- inhibition (at 20 µM): -0.3% (inactive)

SMILES: CCSC1=NSC2=NC(=O)/C(=C\c3coc4ccccc4c3=O)C(=N)N12
- inhibition (at 20 µM): 89.7% (active)

SMILES: CC(=O)c1cc(NC(=O)c2ccc(C)cc2)c(=O)oc1/C=C/N(C)C
- inhibition (at 20 µM): 25.7% (inactive)

SMILES: O=C(c1ccco1)N1CCN(c2ccc([N+](=O)[O-])c(N3CCOCC3)c2)CC1
- inhibition (at 20 µM): 0.8% (inactive)

SMILES: Cn1cnnc1SCC(=O)N1CCc2ccccc21
- inhibition (at 20 µM): -0.4% (inactive)

SMILES: O=C(COC(=O)c1ccc2c(c1)C(=O)N(Cc1ccco1)C2=O)NCC(F)(F)F
- inhibition (at 20 µM): 1.5% (inactive)

SMILES: CN1CC=C2C(C#N)=C(N)C(C#N)(C#N)[C@H](c3cccc(Cl)c3)C2C1 (stereo not given in full)
- inhibition (at 20 µM): 25.6% (inactive)

SMILES: Cc1cc(C)c2nc(-n3nc(C)cc3N)cc(C)c2c1
- inhibition (at 20 µM): -0.5% (inactive)

SMILES: O=c1c2ccccc2nc(/C=C/c2c[nH]c3ccccc23)n1CCO
- inhibition (at 20 µM): 5.3% (inactive)

SMILES: COc1ccc(NC(=O)CSc2ccc3c4c(cccc24)C(=O)c2ccccc2-3)cc1
- inhibition (at 20 µM): 77% (active)
- inhibition [1]: 96.6%

SMILES: Cc1c(C(=O)O)c(=O)n(-c2ccccc2)n1-c1ccccc1
- inhibition (at 20 µM): 1.2% (inactive)

SMILES: O=C1/C(=C/C=C/c2ccco2)SC(=S)N1c1ccc(O)cc1
- inhibition (at 20 µM): 55.7% (active)

SMILES: CN(C)c1cncc(C(=O)O)c1
- inhibition (at 20 µM): -0.6% (inactive)

SMILES: CCC(C)NC(=O)CN1C(=O)NC2NC(=O)NC21 (stereo not given)
- inhibition (at 20 µM): 0.8% (inactive)

SMILES: O=C1OC(/C=C/c2ccc(Cl)cc2Cl)=NC/1=C\c1cccs1
- inhibition (at 20 µM): 54.2% (active)

SMILES: O=c1/c(=C\c2cccn2-c2ccccc2)sc2nc3ccccc3n12
- inhibition (at 20 µM): 3.1% (inactive)

SMILES: Cc1cccc(NC(=O)CC2Nc3cccc4cccc(c34)NC2=O)c1 (stereo not given)
- inhibition (at 20 µM): -5.8% (inactive)

SMILES: Cc1ccc(C)c(N2CCN(C(=O)CCCn3c(=S)[nH]c4cc5c(cc4c3=O)OCO5)CC2)c1
- inhibition (at 20 µM): -4.3% (inactive)

SMILES: Nc1ccc(Cc2ccc(N)c(C(=O)O)c2)cc1C(=O)O
- inhibition (at 20 µM): 5.8% (inactive)

SMILES: Cc1cccn2c(=O)c(/C=C3\SC(=S)NC3=O)c(NCCCN3CCOCC3)nc12
- inhibition (at 20 µM): 75.8% (inactive)
- inhibition [1]: 7.4%

SMILES: CC(C)c1ccc(S(=O)(=O)/N=C2\C=C(NS(=O)(=O)c3ccccc3)C(=O)c3ccccc32)cc1
- inhibition (at 20 µM): 74.7% (active)

SMILES: O=C(O)CCCCC1CCSS1 (stereo not given)
- inhibition (at 20 µM): 63.2% (active)

SMILES: CN(NC(=O)Nc1ccc(Cl)cc1)c1c(Cl)c(Cl)nn1C
- inhibition (at 20 µM): -1.2% (inactive)

SMILES: CCCn1c(=O)c2sccc2n2c(CCCC(=O)NCc3cccnc3)nnc12
- inhibition (at 20 µM): -1.5% (inactive)

SMILES: c1cc(CNc2ccc3c(c2)OCO3)ccn1
- inhibition (at 20 µM): 4.7% (inactive)

SMILES: O=C(Nc1nnc(-c2ccco2)s1)C1CC1
- inhibition (at 20 µM): 0.3% (inactive)

SMILES: COc1ccc(NS(=O)(=O)c2cccc(C(=O)Nc3ccccc3C(=O)O)c2)cc1
- inhibition (at 20 µM): 19.7% (inactive)

SMILES: O=C(O)C(Cc1ccccc1)N1C(=O)CCC1=O (stereo not given)
- inhibition (at 20 µM): -1.2% (inactive)

SMILES: COc1cc(/C=C2/C(=N)N3N=C(CC(=O)N4CCOCC4)SC3=NC2=O)ccc1OC(C)c1ccccc1 (stereo not given)
- inhibition (at 20 µM): 36% (inactive)

SMILES: COc1ccc(-c2nc(NC(=O)C3CC(=O)N(c4ccc5c(c4)OCCO5)C3)sc2C)cc1 (stereo not given)
- inhibition (at 20 µM): 2.7% (inactive)

SMILES: c1ccc(Cn2c[n+](Cc3ccccc3)cn2)cc1
- inhibition (at 20 µM): -1.5% (inactive)

SMILES: COc1cccc(/C=C(\CC(=O)O)c2nc3ccccc3s2)c1
- inhibition (at 20 µM): 3.6% (inactive)

SMILES: COC(=O)c1cccc(NC(=O)/C=C/c2ccc([N+](=O)[O-])cc2)c1
- inhibition (at 20 µM): 0.8% (inactive)

SMILES: O=C(O)CCN1C(=O)/C(=C/c2cn(-c3ccccc3)nc2-c2cccs2)SC1=S
- inhibition (at 20 µM): 90% (active)
- inhibition [1]: 142%

SMILES: O=C(N/N=C/c1c(F)c(F)c(F)c(F)c1F)c1cccc(S(=O)(=O)N2CCOCC2)c1
- inhibition (at 20 µM): 0.1% (inactive)

SMILES: COC(=O)C1=NN(c2ccccc2)C2C(=O)N(c3ccccc3OC)C(=O)C12 (stereo not given)
- inhibition (at 20 µM): 1.2% (inactive)

SMILES: CCOc1cc2c(cc1/C=C/c1noc(C)c1[N+](=O)[O-])OC(C)C2 (stereo not given)
- inhibition (at 20 µM): 97.9% (active)
- inhibition [1]: 62.4%

SMILES: CCOc1cc(/C=N/NC(N)=O)ccc1OCC(=O)Nc1ccc(C)c(C)c1
- inhibition (at 20 µM): -2% (inactive)

SMILES: CCOC(=O)NC(=O)CSc1nc(C)cc(C(F)(F)F)c1C#N
- inhibition (at 20 µM): 4.9% (inactive)

SMILES: CCCn1cnc2scc(-c3ccc(C)cc3)c2c1=O
- inhibition (at 20 µM): -1.9% (inactive)

SMILES: CC(C)N1CC=C2C(C#N)=C(N)C(C#N)(C#N)C(c3ccccc3)C2C1 (stereo not given)
- inhibition (at 20 µM): 86.9% (active)

SMILES: O=C1NC(=O)/C(=C\c2ccccc2OCc2ccccc2)S1
- inhibition (at 20 µM): 47.5% (inactive)

SMILES: O=[N+]([O-])c1ccc2c(c1)oc1ccccc12
- inhibition (at 20 µM): -0.8% (inactive)

SMILES: COc1ccc(OC)c(CNC(=O)CCC(=O)N2Cc3cccc(OC)c3Oc3ncccc32)c1
- inhibition (at 20 µM): 1.2% (inactive)

SMILES: O/N=C\c1ccc2noc(-c3ccc(Cl)cc3)c2c1
- inhibition (at 20 µM): 0% (inactive)

SMILES: N#CCCN(/N=C/c1cccnc1)C1=NS(=O)(=O)c2ccccc21
- inhibition (at 20 µM): -1.4% (inactive)

SMILES: O=C1NN(c2ccccc2)C(=O)/C1=C/c1ccc(-c2ccc(Cl)c(C(=O)O)c2)o1
- inhibition (at 20 µM): 34.7% (inactive)

SMILES: CCOC(=O)c1cc(CC)sc1NC(=O)COc1ccc2c(C)cc(=O)oc2c1
- inhibition (at 20 µM): -0.1% (inactive)

SMILES: COc1ccccc1NS(=O)(=O)c1ccc(NN=C2CCCCC2)c([N+](=O)[O-])c1
- inhibition (at 20 µM): -1.4% (inactive)

SMILES: CCN(CC)S(=O)(=O)c1ccc(C(=O)/C=C/c2ccc(-c3ccc([N+](=O)[O-])cc3)o2)cc1
- inhibition (at 20 µM): 73.1% (active)
- inhibition [1]: 88.1%

SMILES: O=C1CC(NNC(=O)c2ccccc2)C(=O)N1 (stereo not given)
- inhibition (at 20 µM): -0.3% (inactive)

SMILES: COc1cc(C(=O)NS(=O)(=O)c2ccccc2C)ccc1Cc1cn(C)c2ccc(NC(=O)OC3CCCC3)cc12
- inhibition (at 20 µM): 55.9% (active)

SMILES: CCN(CC)Cc1c(O)ccc2c1O/C(=C\C=C\c1ccccc1)C2=O
- inhibition (at 20 µM): 116% (active)
- inhibition [1]: 143%

SMILES: O=Cc1ccc2noc(-c3ccc(F)cc3)c2c1
- inhibition (at 20 µM): 75.6% (active)
- inhibition [1]: 79.8%

SMILES: COc1ccccc1NC(=O)N(Cc1cc2cc(OC)c(OC)cc2[nH]c1=O)CC1CCCO1 (stereo not given)
- inhibition (at 20 µM): -1.5% (inactive)

SMILES: Cc1ccc(S(=O)(=O)Nc2ccccc2C(=O)Nc2nc(-c3ccc(F)cc3)cs2)cc1
- inhibition (at 20 µM): 65.5% (active)

SMILES: COc1ccc(Nc2nc3ccccc3nc2NS(=O)(=O)c2cccs2)c(OC)c1
- inhibition (at 20 µM): 51.5% (active)
- inhibition [1]: 64.5%

SMILES: COC(=O)c1c(/N=C/NOCc2ccc(Cl)cc2)sc2c1CCN(c1ncc(C(F)(F)F)cc1Cl)C2
- inhibition (at 20 µM): -1.7% (inactive)

SMILES: CCCCc1ccc(S(=O)(=O)N2CCN(C(=O)c3ccco3)CC2)cc1
- inhibition (at 20 µM): 2% (inactive)

SMILES: Cc1ccc(S(=O)(=O)/N=C2/NC(=O)/C(=C/c3ccccn3)S2)cc1
- inhibition (at 20 µM): 13% (inactive)

SMILES: COc1ccccc1C(=O)C1CCCN(C(=O)c2cc(CC(C)C)nc(C)n2)C1 (stereo not given)
- inhibition (at 20 µM): -0.9% (inactive)

SMILES: COc1ccc(N=C2NC(=O)/C(=C\c3ccco3)S2)cc1
- inhibition (at 20 µM): 42% (inactive)

SMILES: Cc1c(OCC(=O)OC(C)(C)C)ccc2c3c(c(=O)oc12)CCC3
- inhibition (at 20 µM): 1.6% (inactive)

SMILES: Cc1ccc2c(c1C)NC(C(=O)O)C1CC=CC21 (stereo not given)
- inhibition (at 20 µM): 43.9% (inactive)
